Compound activity as filed in PubChem BioAssay.
ST2 inh: inhibitors of human ST2 (IL1RL1) binding to IL-33, primary screen, biochemical, AlphaLISA. inhibition, % for hits at 17 µM. Interleukin-1 receptor-like 1 (Homo sapiens), Q01638. hit rate 2.3% among 78,000. AlphaLISA ST2-Fc/biotin-IL-33 interaction, 1 h. AID 1259354, 2018; in the data active = inhibition above about 30%
Target sequence (Q01638 whole entry, looked up): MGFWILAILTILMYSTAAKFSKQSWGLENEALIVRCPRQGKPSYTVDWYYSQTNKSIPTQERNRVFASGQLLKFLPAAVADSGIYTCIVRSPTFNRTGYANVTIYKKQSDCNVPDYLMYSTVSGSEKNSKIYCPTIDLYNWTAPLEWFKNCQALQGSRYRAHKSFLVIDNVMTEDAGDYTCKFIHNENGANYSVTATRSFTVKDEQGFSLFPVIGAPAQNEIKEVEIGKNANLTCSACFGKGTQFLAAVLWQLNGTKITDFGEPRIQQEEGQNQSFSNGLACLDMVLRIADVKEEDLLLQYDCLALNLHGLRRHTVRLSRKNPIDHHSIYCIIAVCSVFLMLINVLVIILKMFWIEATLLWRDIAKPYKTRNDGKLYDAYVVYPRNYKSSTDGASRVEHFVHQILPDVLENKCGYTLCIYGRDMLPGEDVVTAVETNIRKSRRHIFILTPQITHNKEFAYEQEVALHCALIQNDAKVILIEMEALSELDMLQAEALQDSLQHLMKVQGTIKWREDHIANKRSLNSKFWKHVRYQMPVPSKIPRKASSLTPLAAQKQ
Hits are given with their value; ! = not confirmed by another sample. This is one part of a sample in which hits are shown more often than they occur.

How did Cc1ccccc1-n1nc2c(c1NC(=O)COc1ccc(Cl)cc1Cl)CS(=O)C2 (stereo not drawn) do in these assays?
ST2 inh: inactive

How did CC(=O)NC(=O)c1cc2cc(Br)ccc2oc1=Nc1cccc(C#N)c1 do in these assays?
ST2 inh: 33%

Results for O=[N+]([O-])C1=C(Nc2ccccc2)CS(=O)(=O)C1 ?
ST2 inh: inactive

Results for O=C(NC(Nc1ccc(Cl)cc1)C(Cl)(Cl)Cl)c1cccnc1 (stereo not drawn) ?
ST2 inh: inactive

How did O=C1C2[C@H](C(=O)N1Cc1ccccc1)C1c3ccccc3C2(C(=O)O)c2ccccc21 (stereo partly drawn) do in these assays?
ST2 inh: inactive

Results for CN1C(=O)S/C(=C/c2ccccc2OCc2ccc(C(=O)O)cc2)C1=O ?
ST2 inh: inactive

Results for O=C1NC[C@@H](CCC(=O)N2CCN(c3ccccn3)CC2)N2C[C@@H](NCc3ccc(F)cc3)C[C@@H]12 ?
ST2 inh: inactive

Results for O=C1NC(=O)/C(=C/c2ccc(-c3cccc(Cl)c3Cl)o2)N1 ?
ST2 inh: inactive

How did CCN(CCNC(=O)c1cc(=O)[nH]c2ccc(S(=O)(=O)N3CCCC3)cc12)c1ccccc1 do in these assays?
ST2 inh: inactive

What do the screens show for `Cc1c(C)n(CC(O)CNC2CCCCC2)c2ccccc12` (stereo not drawn)?
ST2 inh: inactive

What do the screens show for `CN1CCc2nc3sc(C(=O)C(C)(C)C)c(N)c3c(-c3cccs3)c2C1`?
ST2 inh: inactive

Results for COc1ccc(C2CC(=O)c3cnc(N)nc3C2)cc1OC (stereo not drawn) ?
ST2 inh: inactive

Results for CCOc1ccccc1OCCCCOc1ccc([N+](=O)[O-])cc1 ?
ST2 inh: inactive

How did N#Cc1cc2c(=O)n3ccccc3nc2n(CCCn2ccnc2)c1=N do in these assays?
ST2 inh: 31%

How did Cc1nc(=NC(=N)N)n(C)c2ccccc12 do in these assays?
ST2 inh: inactive

What do the screens show for `COCc1ccc(CN2CCCC(CNS(=O)(=O)c3ccc(OC)cc3)C2)o1` (stereo not drawn)?
ST2 inh: inactive

Results for Cc1cc(N(C)C)nc(Nc2ccc(NC(=O)c3c(F)cccc3F)cc2)n1 ?
ST2 inh: inactive

What do the screens show for `C=CCN(C(=O)c1cccc(OC)c1)c1nnc(-c2ccc(Cl)cc2)s1`?
ST2 inh: inactive

How did O=[N+]([O-])c1cccc2ccc(Nc3ccccn3)nc12 do in these assays?
ST2 inh: 31%

How did Cc1c(O)cccc1C(=O)NC1CC(=O)N(CC2CCCCC2)C1 (stereo not drawn) do in these assays?
ST2 inh: inactive

Results for CC(C)(CO)NC(=O)c1ccc(Cl)c(S(=O)(=O)N2CCCCC2)c1 ?
ST2 inh: inactive

How did COc1ccc(CN[C@H]2C[C@H]3C(=O)NC[C@@H](CCC(=O)N4CCN(c5ccccc5)CC4)N3C2)cc1 do in these assays?
ST2 inh: 57.0%

How did Cc1nc2c(ccc3nc(NC(=O)c4ccc(C#N)cc4)sc32)s1 do in these assays?
ST2 inh: 35.0%

Results for Cn1c(=O)c2c(nc(N3CCN(c4ccccn4)CC3)n2Cc2ccccc2F)n(C)c1=O ?
ST2 inh: inactive

What do the screens show for `COc1ccccc1OC(C)(C)C(=O)N1CCC(O)(CN(C)C)C1` (stereo not drawn)?
ST2 inh: inactive

Results for O=C(O)c1cccc(NS(=O)(=O)c2ccccc2)c1 ?
ST2 inh: inactive

How did COCC1(NC(=O)C2CCCCn3nnnc32)CCCC1 (stereo not drawn) do in these assays?
ST2 inh: inactive

How did Cc1ccc(N=Cc2nc(-c3ccccc3)oc2O)cc1Cl do in these assays?
ST2 inh: inactive

Results for CN1C[C@@H](NS(=O)(=O)c2ccccc2)C[C@H]1c1nc(-c2ccc(Cl)cc2)no1 ?
ST2 inh: inactive

How did CCOC(=O)c1c(N)n(-c2ccc(OCC)cc2)c2nc3ccccc3nc12 do in these assays?
ST2 inh: inactive

Results for O=C(Cn1ccc2ccccc2c1=O)NCC(=O)Nc1ccc(F)cc1 ?
ST2 inh: inactive

What do the screens show for `Cc1cc(C(=O)O)c2ccccc2n1`?
ST2 inh: inactive

Results for Cc1ccc(C(=O)Nc2ccc3c(c2)OCO3)cc1 ?
ST2 inh: 30.0%!

Results for COc1ccc(NC2=C(N(C)C)C(=O)c3ccccc3C2=O)cc1 ?
ST2 inh: 44.0%

Results for Cc1cc(-c2cccs2)n[nH]1 ?
ST2 inh: inactive

How did CCOC1=NC2Nc3ccc(Cl)cc3N(C)C2C1c1ccc([N+](=O)[O-])cc1 (stereo not drawn) do in these assays?
ST2 inh: 36%

How did COCCN(Cc1ccncc1)Cc1ccc(C)cc1 do in these assays?
ST2 inh: inactive

How did COc1ccccc1N1CCN(c2ccc([N+](=O)[O-])c3cccnc23)CC1 do in these assays?
ST2 inh: 31.0%

Results for COc1ccc(OC)c(NC(=O)CSc2nc3ccccc3o2)c1 ?
ST2 inh: inactive

How did Cc1ccc(C)n1-c1ccc(C(=O)O)c(C(=O)O)c1 do in these assays?
ST2 inh: 88.0%

What do the screens show for `OCCN(CCO)CC1CC2C=CC1C2` (stereo not drawn)?
ST2 inh: inactive

What do the screens show for `O=C(O)C1CCCCC1C(=O)NC1=NCCS1` (stereo not drawn)?
ST2 inh: inactive

How did COc1ccc(/C=C2\SC(N3CCCC3)=NC2=O)cc1OC do in these assays?
ST2 inh: inactive

Results for Cc1ccccc1N1CSC2=C(C#N)C(c3ccccc3F)CC(=O)N2C1 (stereo not drawn) ?
ST2 inh: inactive

Results for Cc1[nH]c2ccccc2c1C(C[N+](=O)[O-])c1ccco1 (stereo not drawn) ?
ST2 inh: 36.0%

What do the screens show for `COc1ccc(Nc2ccc3c4c(ncnc24)-c2ccccc2C3=O)cc1`?
ST2 inh: inactive

How did CN1C(=O)C2(CCN(C(=O)CCCn3ccnc3)CC2)c2ccccc21 do in these assays?
ST2 inh: inactive

What do the screens show for `CC(C)N(C)C1CCN(S(=O)(=O)c2ccc(Cl)cc2)CC1`?
ST2 inh: inactive

Results for Cc1ccc(-c2csc(Nc3ccc(F)cc3)n2)cc1 ?
ST2 inh: inactive

What do the screens show for `O=c1oc(-c2ccccc2)nc2c1C1(CCCC1)Cc1ccccc1-2`?
ST2 inh: 48%

Results for O=C(NC1CCCCCC1)c1coc(=O)c2ccccc12 ?
ST2 inh: inactive

How did C=CCNC(=O)C(=O)Nc1ccccc1C do in these assays?
ST2 inh: inactive

What do the screens show for `COc1ccc(NS(C)(=O)=O)cc1`?
ST2 inh: inactive

How did CCN1CCN(c2nc3c(c(=O)n(C)c(=O)n3C)n2CCSc2nc3ccccc3o2)CC1 do in these assays?
ST2 inh: inactive

How did COc1ccc(/C=C2\N=C(c3cccc(C)c3)OC2=O)c(OC)c1OC do in these assays?
ST2 inh: 48%

Results for CS(=O)(=O)Nc1cc(-c2noc([C@@H]3CCCN3Cc3ccncc3)n2)ccn1 ?
ST2 inh: inactive

How did COc1ccc(Nc2cc(C)nc(N3CCN(S(=O)(=O)c4cc(OC)c(C)cc4C)CC3)n2)cc1 do in these assays?
ST2 inh: inactive

Results for Cc1nc2cc(-c3ccccc3)nn2c(C)c1CCC(=O)NCCCN1CCCC1=O ?
ST2 inh: inactive
